A number with no mark means an inactive call. Records with an inconclusive call do not appear. Active and inactive are the calls of the source. Unless noted, the call rests on the fitted dose curve; in most records, active means well fitted curve in the direction sought with a large enough effect in the repeat runs; inconclusive means weak or mixed curves; inactive means no such curve, though single readings can be large; an effect the other way counts as inactive or inconclusive.

Test [1] has as its target Progesterone receptor (Homo sapiens) (UniProt P06401). Description: qHTS assay to identify small molecule agonists of the progesterone receptor (PR) signaling pathway (AID 1346784; calls by dose curve; further: nearly all actives have a fitted effect of over 30% in size). Summed up:
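PR-UAS-bla HEK 293T cells (beta-lactamase reporter under UAS) in 2% charcoal-stripped FBS, dosed with 23 nL compound after 6 hr, incubated 16hr at 37C. LiveBLAzer B/G FRET substrate added, fluorescence read after 2 hours.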

Test [2] has the same target. Description: qHTS assay to identify small molecule antagonists of the progesterone receptor (PR) signaling pathway (AID 1346795; active means well fitted inhibition curve with a large enough effect in the signal ratio in the repeat runs, not every such curve was filed as active; the % refers to the signal ratio). An outline of the steps:
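PR-UAS-bla HEK293T cells with beta-lactamase reporter under UAS control, in 2% charcoal-stripped FBS, treated with compounds plus 1 nM promegestone (R5020, final) for 16 hr at 37C. Read-out: FRET beta-lactamase substrate fluorescence after 2 hr at room temperature.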

Test [3] can be described thus: qHTS assay to identify small molecule antagonists of the progesterone receptor (PR) signaling pathway - cell viability counter screen (AID 1346798). Further: nearly all actives have a fitted effect of over 50% in size. Further: potency means the concentration at half of the fitted maximal effect. On activity change, negative = cytotoxicity: series mostly up to about 92 µM. An outline of the steps: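 PR-UAS-bla HEK293T cells, 3,000/well in 2% charcoal-stripped FBS medium, dosed with compounds plus R5020 agonist and incubated 16 h at 37C. Viability then measured in the same wells by CellTiter-Glo luminescence after 30 min at RT.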
In general terms: qHTS replaces the single test concentration by a dilution series.

The nature of test [4]: qHTS assay to identify small molecule antagonists of the TGF-beta/Smad signaling pathway - cell viability counter screen (AID 1346824). Further: nearly all actives have a fitted effect of over 50% in size. An outline of the steps: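 SBE-bla HEK 293T cells, incubated overnight, then compound plus 0.25 ng/mL TGF-beta1 (stock added) for 5 hr at 37 C. Viability was read in the same wells by CellTiter-Glo luminescence after 30 min at room temperature.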

Test [5] can be described thus: qHTS assay to identify small molecule agonists of the TGF-beta/Smad signaling pathway - cell viability counter screen (AID 1346829). Further: top concentration of the series differs between compounds; nearly all actives have a fitted effect of over 45% in size. Summed up:
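Tox21 qHTS format: SBE-bla HEK 293T cells treated with DMSO-dissolved compounds for 5 hr; CellTiter-Glo luminescence after 30 min at room temperature.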

Test [6] is described as follows: qHTS assay to identify small molecule agonists of the TGF-beta/Smad signaling pathway (AID 1346859; active means well fitted activation curve with a large enough effect in the signal ratio in the repeat runs, not every such curve was filed as active; the % refers to the signal ratio; further: series mostly up to about 77 µM). An outline of the steps: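 SBE-bla HEK293T cells plated overnight, then compound exposure for 5 h at 37 C. Beta-lactamase reporter read with LiveBLAzer B/G FRET substrate after 2 h at room temperature, fluorescence at 405 nm excitation, 460/530 nm emission.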
The nature of test [7]: Caspase-3/7 induction in HepG2 cells by small molecules, qHTS assay (AID 1346978). Further: nearly all actives have a fitted effect of over 15% in size. An outline of the steps: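 Wild-type HepG2 cells, 2,000/well, settled 5 hr at 37 C and 5% CO2, then compound-treated for 17 hr; caspase-3/7 activity read by luminescent Caspase-Glo 3/7 after 30 min at room temperature.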
Test [8] is described as follows: Caspase-3/7 induction in CHO-K1 cells by small molecules, qHTS cell viability counter screen (AID 1346979). Further: nearly all actives have a fitted effect of over 35% in size. Further: potency means the concentration at half of the fitted maximal effect. Summed up:
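Wild-type CHO-K1 cells (1,500/well) treated with compound after 5 h plating; after 16 h at 37C, viability read as CellTiter-Fluor fluorescence following 1 h reagent incubation, in the same wells as the caspase read.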

A short description of test [9]: Caspase-3/7 induction in CHO-K1 cells by small molecules, qHTS assay (AID 1346980). Further: nearly all actives have a fitted effect of over 15% in size. Further: potency means the concentration at half of the fitted maximal effect. An outline of the steps: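 Wild-type CHO-K1 cells exposed to compounds for 17hr at 37 C, 5% CO2. Caspase-3/7 activity then measured by Caspase-Glo 3/7 luminescence after 30min at room temperature.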
The target in test [10] is Nuclear receptor subfamily 1 group I member 2 (Rattus norvegicus) (UniProt Q9R1A7). The test can be described thus: Rat pregnane X receptor (rPXR) activation by small molecules, qHTS assay (AID 1346983). Further: nearly all actives have a fitted effect of over 20% in size. The conditions noted are these: rPXR luciferase reporter cells, One-Glo luminescence, 24 h; max activation: hits give high values. An outline of the steps: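 Cell-based rPXR activation assay: rPXR cells, 2,000 per well, rested 5hr at 37 C, then exposed to compounds in DMSO for 24 hr at 37 C. Luciferase activity read by One-Glo luminescence after 30 min at room temperature.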

Test [11] has as its target Nuclear receptor subfamily 1 group I member 2 (Homo sapiens) (UniProt O75469). Description: CYP3A4 induction through human pregnane X receptor (PXR) by small molecules, qHTS assay (AID 1346984). Further: nearly all actives have a fitted effect of over 40% in size. Further: potency means the concentration at half of the fitted maximal effect. Summed up:
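HepG2-derived DPX-2 line carrying PXR plus a CYP3A4-promoter luciferase reporter; cells plated 5 hr, compound-exposed 24 hr at 37C. CYP3A4 activity probed with 3uM (final) Luciferin-IPA for 3hr, then luciferase read after One-Glo.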

Test [12] has the same target. The test can be described thus: Human pregnane X receptor (PXR) activation by small molecules, qHTS assay (AID 1346985). Further: nearly all actives have a fitted effect of over 40% in size. Further: potency means the concentration at half of the fitted maximal effect. An outline of the steps: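 DPX-2 cells (HepG2 co-transfected with a PXR response element and a CYP3A4-promoter luciferase construct) were seeded at 2,000 per well, rested 5 hr at 37C, then exposed to DMSO-dissolved compounds for 24 hr. Activation was read as luciferase luminescence.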

Test [13] has as its target Cytochrome P450 2D6 (Homo sapiens) (UniProt P10635). Description: Cytochrome P450 Family 2 Subfamily D Member 6 (CYP2D6) small molecule antagonists: luciferase reporter qHTS assay (AID 1671196). Further: nearly all actives have a fitted effect of over 50% in size. Further: potency means the concentration at half of the fitted maximal effect. On activity change, negative = inhibition: series mostly up to about 120 µM. An outline of the steps:
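Luminogenic proluciferin substrate, CYP2D6 enzyme; 10 min RT preincubation with compound, NADPH regeneration system added, 1 h RT. Stop/detection reagent, 20 min RT, luminescence read (RLU). Signal proportional to CYP activity.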
On the technique in general: In a reporter assay the amount or activity of a reporter protein is the signal.

In test [14] the target is Thyrotropin-releasing hormone receptor (Homo sapiens) (UniProt P34981). The test can be described thus: qHTS assay to identify small molecule antagonists of the thyrotropin-releasing hormone receptor (TRHR) signaling pathway (AID 1346877; active means well fitted inhibition curve with a large enough effect in the repeat runs, not every such curve was filed as active; further: series mostly up to about 51 µM). Summed up: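 HEK293/TRHR cells, 18 h, 37 °C; Ca2+ dye 2 h; cpd 5 min RT; TRH 1 nM final; fluorescence read 3 min, 1 s intervals; 15 concs, triplicate.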

For test [15] the target is unchanged. Description: qHTS assay to identify small molecule agonists of the thyrotropin-releasing hormone receptor (TRHR) signaling pathway (AID 1346891; calls by dose curve; further: series mostly up to about 58 µM). Summed up:
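HEK293 cells expressing TRHR plated 18 h at 37 C/5% CO2, calcium dye-loaded 2 h at 37 C, then compound added (agonist mode); kinetic calcium fluorescence read 3 min at 1 s intervals; 15 concentrations in triplicate.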

Test [16] in a line: Human pregnane X receptor (PXR) small molecule agonists, qHTS cell viability counter screen (AID 1346977). Further: nearly all actives have a fitted effect of over 50% in size. Further: potency means the concentration at half of the fitted maximal effect. An outline of the steps:
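PXR-Luc HepG2 cells (2,000/well, 5% charcoal-stripped FBS) preincubated 5 hr, then exposed to compounds 24 hr at 37 C. Viability read in the same wells by CellTiter-Fluor fluorescence, reagent added at 23 hr, 1 hr incubation.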

Test [17] is described as follows: Caspase-3/7 induction in HepG2 cells by small molecules, qHTS cell viability counter screen (AID 1346981). Further: nearly all actives have a fitted effect of over 30% in size. Further: potency means the concentration at half of the fitted maximal effect. On activity change, negative = cytotoxicity: series mostly up to about 92 µM. Summed up:
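Fluorescence read-out of live-cell protease activity (CellTiter-Fluor) after 1 hr with reagent. This was measured in the same wells as the caspase-3/7 luminescence, on HepG2 cells exposed to DMSO-dissolved compounds for 16 hr at 37 C.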

The target of test [18] is Nuclear receptor subfamily 1 group I member 2 (Homo sapiens) (UniProt O75469). Description: Human pregnane X receptor (PXR) small molecule agonists, qHTS assay (AID 1346982). Further: nearly all actives have a fitted effect of over 35% in size. Further: potency means the concentration at half of the fitted maximal effect. Summed up:
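HepG2 PXR-Luc reporter line, 5% charcoal-stripped FBS; 5 hr pre-incubation, compound (DMSO) 24 hr at 37 C/5% CO2; ONE-Glo 30 min RT; luminescence read-out.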

A short description of test [19]: qHTS assay to identify small molecule agonists of the progesterone receptor (PR) signaling pathway - cell viability counter screen (AID 1346799; calls by dose curve; further: nearly all actives have a fitted effect of over 45% in size; further: potency means the concentration at half of the fitted maximal effect). Summed up:
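Counter screen in the PR-UAS-bla HEK293T wells (2% charcoal-stripped FBS, 16 h compound exposure at 37 C) after the bla read. CellTiter-Glo added, 30 min at room temperature, luminescence read as cell viability.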
On the % scale 0 is the no-effect control and ±100 the full control effect.

Sequence of Cytochrome P450 2D6 (Homo sapiens) (P10635 whole entry, looked up): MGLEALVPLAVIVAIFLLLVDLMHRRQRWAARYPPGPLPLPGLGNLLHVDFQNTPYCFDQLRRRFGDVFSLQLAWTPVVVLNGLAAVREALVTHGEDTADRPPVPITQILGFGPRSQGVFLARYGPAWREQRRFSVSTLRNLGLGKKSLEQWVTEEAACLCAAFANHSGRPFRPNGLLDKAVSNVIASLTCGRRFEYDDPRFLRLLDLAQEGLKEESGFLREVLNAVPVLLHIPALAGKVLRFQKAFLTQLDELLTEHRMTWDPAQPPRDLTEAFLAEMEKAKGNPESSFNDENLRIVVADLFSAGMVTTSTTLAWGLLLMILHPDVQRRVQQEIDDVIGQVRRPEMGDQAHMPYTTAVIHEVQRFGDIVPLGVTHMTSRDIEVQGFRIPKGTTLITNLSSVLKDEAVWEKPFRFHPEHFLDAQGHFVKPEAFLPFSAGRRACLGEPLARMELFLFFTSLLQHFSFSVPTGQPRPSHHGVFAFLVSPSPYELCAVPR
Sequence of Progesterone receptor (Homo sapiens) (P06401 whole entry, looked up): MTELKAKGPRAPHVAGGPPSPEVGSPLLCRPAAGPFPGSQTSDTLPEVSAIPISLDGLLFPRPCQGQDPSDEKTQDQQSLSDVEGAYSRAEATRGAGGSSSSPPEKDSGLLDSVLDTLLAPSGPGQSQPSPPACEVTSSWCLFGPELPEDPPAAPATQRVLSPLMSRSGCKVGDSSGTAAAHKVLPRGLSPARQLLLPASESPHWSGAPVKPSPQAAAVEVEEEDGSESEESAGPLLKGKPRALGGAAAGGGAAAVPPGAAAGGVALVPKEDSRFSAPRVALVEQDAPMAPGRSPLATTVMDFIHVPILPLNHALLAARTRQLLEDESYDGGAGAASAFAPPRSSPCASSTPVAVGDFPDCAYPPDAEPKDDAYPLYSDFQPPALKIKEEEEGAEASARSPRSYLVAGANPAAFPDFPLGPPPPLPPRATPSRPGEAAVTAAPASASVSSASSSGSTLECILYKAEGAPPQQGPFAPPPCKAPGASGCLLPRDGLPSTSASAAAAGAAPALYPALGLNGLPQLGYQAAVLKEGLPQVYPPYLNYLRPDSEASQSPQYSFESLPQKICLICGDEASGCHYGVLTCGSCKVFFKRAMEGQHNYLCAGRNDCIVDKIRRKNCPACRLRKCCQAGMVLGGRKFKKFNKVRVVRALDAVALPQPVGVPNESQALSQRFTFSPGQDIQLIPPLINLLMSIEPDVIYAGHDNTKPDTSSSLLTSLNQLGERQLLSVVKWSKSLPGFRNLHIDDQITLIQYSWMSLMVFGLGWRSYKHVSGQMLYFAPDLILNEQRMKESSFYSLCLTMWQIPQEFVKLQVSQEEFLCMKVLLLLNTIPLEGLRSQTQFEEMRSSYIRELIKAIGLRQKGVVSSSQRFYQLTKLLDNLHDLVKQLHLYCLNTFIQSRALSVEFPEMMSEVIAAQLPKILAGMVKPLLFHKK
Sequence of Nuclear receptor subfamily 1 group I member 2 (Rattus norvegicus) (Q9R1A7 whole entry, looked up): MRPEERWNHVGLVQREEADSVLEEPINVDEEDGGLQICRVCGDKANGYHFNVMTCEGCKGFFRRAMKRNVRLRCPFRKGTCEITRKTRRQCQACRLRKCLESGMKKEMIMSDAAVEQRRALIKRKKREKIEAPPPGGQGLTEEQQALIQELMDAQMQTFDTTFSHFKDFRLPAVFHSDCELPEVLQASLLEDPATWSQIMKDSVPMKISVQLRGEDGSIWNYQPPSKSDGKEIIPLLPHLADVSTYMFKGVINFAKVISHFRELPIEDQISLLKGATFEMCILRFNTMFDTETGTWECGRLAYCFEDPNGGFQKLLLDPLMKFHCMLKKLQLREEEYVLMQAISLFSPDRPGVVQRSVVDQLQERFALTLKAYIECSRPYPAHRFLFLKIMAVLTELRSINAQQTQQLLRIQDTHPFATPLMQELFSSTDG
Sequence of Nuclear receptor subfamily 1 group I member 2 (Homo sapiens) (O75469 whole entry, looked up): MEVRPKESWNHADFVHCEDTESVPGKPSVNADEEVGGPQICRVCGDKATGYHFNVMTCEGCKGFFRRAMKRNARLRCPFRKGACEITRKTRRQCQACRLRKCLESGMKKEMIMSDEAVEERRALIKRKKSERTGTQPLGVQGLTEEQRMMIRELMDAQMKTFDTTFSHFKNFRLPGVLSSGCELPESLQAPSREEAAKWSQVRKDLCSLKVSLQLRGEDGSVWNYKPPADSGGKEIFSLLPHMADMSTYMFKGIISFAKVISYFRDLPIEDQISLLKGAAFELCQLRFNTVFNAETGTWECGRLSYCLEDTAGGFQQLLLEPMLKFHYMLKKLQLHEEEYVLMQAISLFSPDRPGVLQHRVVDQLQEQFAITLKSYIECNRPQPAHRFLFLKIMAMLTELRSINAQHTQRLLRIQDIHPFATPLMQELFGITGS
Sequence of Thyrotropin-releasing hormone receptor (Homo sapiens) (P34981 whole entry, looked up): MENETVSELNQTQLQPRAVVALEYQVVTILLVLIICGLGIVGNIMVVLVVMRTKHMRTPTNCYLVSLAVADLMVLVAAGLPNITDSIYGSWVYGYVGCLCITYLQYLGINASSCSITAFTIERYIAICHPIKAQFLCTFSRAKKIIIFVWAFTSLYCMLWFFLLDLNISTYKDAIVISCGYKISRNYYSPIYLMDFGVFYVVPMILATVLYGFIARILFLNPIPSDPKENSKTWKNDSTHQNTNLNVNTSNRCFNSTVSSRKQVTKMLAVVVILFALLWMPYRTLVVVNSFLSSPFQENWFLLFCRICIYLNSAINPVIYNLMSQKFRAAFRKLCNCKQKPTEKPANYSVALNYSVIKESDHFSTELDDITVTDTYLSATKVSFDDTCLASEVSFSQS

`O=C(CCN1CCN2CCCC2C1)N1c2ccccc2Sc2ccc(Cl)cc21` (stereo not given): the activation in test [1] is -2.53% [at 19 µM]; in [6], -2.07% [at 15.8 µM]. The activity change, negative = inhibition in [2] is -10.4% [at 18.9 µM]. For the same compound, the results for the activity change, negative = cytotoxicity in [3], in [5] and in test [8] were -27.7% [at 18.9 µM], -3.72% [at 15.8 µM] and -16.9% [at 19 µM], respectively. Also, the viability change, negative = cytotoxic in test [4] was 0.3% [at 15.8 µM]. Besides, the caspase activation in test [7] is 1.09% [at 19 µM]. Moreover, in test [9], the caspase-3/7 activation was 0.894% [at 19 µM]. In addition, the max activation in test [10] was 3.92%. The figures for the Potency in test [11], in test [12] and in [13] were 12.6 µM (active), 12.6 µM (active) and 6.74 µM (active), respectively.
On to `CCc1nn(C2CCCCC2)c2cc(C3(C#N)CCC(C(=O)O)CC3)ccc12` (stereo not given), for which the compound was called inactive in test [1], in [14] and in [7]. The Potency entry in [4], in [5], in [15], in test [9] and in test [13] was “inactive” each time. The Potency in [16] was 48.6 µM (active); in [8], 27.3 µM (active); in [17], 15.4 µM (active); in [18] it was 68.6 µM (active).
On to `CCN(CC)CCOc1ccc2c(c1)C(=O)c1cc(OCCN(CC)CC)ccc1-2`, for which the Potency in [3] was 13.3 µM (active); in [19] it was 16.8 µM (active); in [16], 13.3 µM (active); in test [8], 26.6 µM (active). In addition, the Potency entry in [4], in test [5], in test [15], in test [9], in [11] and in test [12] was “inactive” each time. Further, the call in [6], in test [14] and in test [7] was inactive. The max activation in test [10] was 2.03%.
For `CC(=O)/C(C)=C/C1C(C)=CCCC1(C)C` (stereo not given), the compound was classed as inactive in [1], in test [6] and in test [14]. Besides, the Potency result in [3], in test [4], in [5], in test [15], in [16] and in [8] was “inactive” throughout. Moreover, the Potency entry in [9], in [17], in test [18] and in [13] was “inactive” throughout.
For `Cc1ccc(O)c([C@H](CCN(C(C)C)C(C)C)c2ccccc2)c1`, the call in [1], in test [6], in test [14] and in test [7] was inactive. Moreover, the Potency entry in [2], in [4], in test [5], in test [8] and in test [9] was “inactive” in each case. Besides, the values for the Potency in test [16] and in test [13] were 11.9 µM (active) and 3.09 µM (active), respectively. Besides, in [10], the max activation is 2.91%.
As for `Cc1ccc(C(C)c2ccc(C)c(C)c2)cc1C`, the outcome in test [1], in test [6], in test [14] and in [7] was inactive. In addition, the Potency entry in test [3], in test [19], in test [4], in test [5], in test [15] and in test [16] was “inactive” each time. In addition, the Potency result in [8], in test [9], in [17] and in test [13] was “inactive” throughout.
For `CCN(CC)CCc1nc(-c2ccccc2)no1`, the compound was called inactive in test [1], in test [6], in [14] and in [7]. Moreover, the Potency entry in test [3], in [4], in test [5], in test [15], in test [16] and in test [8] was “inactive” in each case. Moreover, the Potency result in test [9], in [17], in test [18], in test [11] and in [12] was “inactive” each time. Besides, the max activation in test [10] was -0.305%. Further, the Potency in test [13] was 7.76 µM (active).
As to `Cc1cc(O)ccc1N`, the compound was classed as inactive in [1], in test [6], in test [14] and in test [7]. The Potency entry in test [19], in test [4], in [5] and in test [15] was “inactive” throughout. Besides, the Potency in [8] was 61.4 µM (active); in [18], 61.4 µM (active); in test [13], 20.1 µM (active).
In the case of `C=CC(=O)OCC(C)OCC(C)OCC(C)OC(=O)C=C` (stereo not given), the compound was called inactive in [1], in [6], in [14] and in test [7]. Besides, the Potency entry in test [3], in test [19], in test [4], in [15], in test [16] and in test [17] was “inactive” each time. In addition, the Potency entry in test [18] and in test [13] was “inactive” each time. The Potency in test [8] and in test [9] was 24.3 µM (active) in each case.
As to `NCCCN(CCO)CCO`, the outcome in test [1], in test [6], in test [14] and in test [7] was inactive. Besides, the Potency entry in test [3], in test [19], in [4], in [5], in test [15] and in test [16] was “inactive” throughout. The Potency result in test [8], in test [9], in test [17] and in test [18] was “inactive” throughout.
As to `CCCCOc1ccc(CC(=O)NO)cc1`, the compound was called inactive in test [1] and in [6]. Besides, the Potency result in test [4], in [5], in test [9], in test [18], in test [11] and in [12] was “inactive” in each case. In addition, the figures for the Potency in [8] and in [13] were 23.7 µM (active) and 15.5 µM (active), respectively. For the same compound, the max activation in test [10] is -0.916%.

Source of the values: PubChem BioAssay (Tox21).
